Experiments:
Assay in all cases: DAPPL (digital affinity profiling via proximity ligation, sequencing); 10 mM Tris-HCl pH 7.5, 50 mM NaCl, 1 mM DTT, 4% glycerol, room temperature, 30 min; GST-TFs on glutathione beads, 16-mer random dsDNA library, 0.1% formaldehyde crosslink after washing; high values mean tight binding
Conditions in all cases: protein: recombinant; tags: N-terminal GST; dsDNA, one strand shown
FLI1 = molecular target: T1, FLI1 (Homo sapiens, UniProt Q01543 1-452)
T1 sequence: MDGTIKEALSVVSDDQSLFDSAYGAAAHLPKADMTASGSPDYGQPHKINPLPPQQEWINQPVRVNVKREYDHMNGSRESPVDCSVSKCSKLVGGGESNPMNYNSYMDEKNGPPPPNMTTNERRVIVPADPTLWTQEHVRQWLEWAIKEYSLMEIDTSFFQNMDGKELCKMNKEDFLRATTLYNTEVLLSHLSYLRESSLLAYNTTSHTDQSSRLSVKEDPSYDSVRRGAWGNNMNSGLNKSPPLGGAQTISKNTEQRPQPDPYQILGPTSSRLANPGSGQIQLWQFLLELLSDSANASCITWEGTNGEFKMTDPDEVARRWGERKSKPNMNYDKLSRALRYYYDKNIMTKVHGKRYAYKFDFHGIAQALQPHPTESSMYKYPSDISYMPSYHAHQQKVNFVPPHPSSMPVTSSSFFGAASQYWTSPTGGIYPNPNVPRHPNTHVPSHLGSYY
How it was run: (§1)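 After expression in yeast as GST fusions, human transcription factors were bound to glutathione beads, DNA-barcoded and mixed with a tag-only sample. The pools were incubated with 200 nmole of a 16-mer random double-stranded DNA library in Tris/NaCl/DTT/glycerol buffer (30 min, room temperature), washed and crosslinked with 0.1% formaldehyde. Proximity ligation with BsaI/T4 ligase ran for 1 h at 37 °C, before PCR amplification and sequencing on an Illumina NextSeq500. Binding signal is a hexamer's read frequency for a factor divided by its frequency for the tag-only sample.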

ELK1 = molecular target: T2, ELK1 (Homo sapiens, UniProt P19419 1-428)
T2 sequence: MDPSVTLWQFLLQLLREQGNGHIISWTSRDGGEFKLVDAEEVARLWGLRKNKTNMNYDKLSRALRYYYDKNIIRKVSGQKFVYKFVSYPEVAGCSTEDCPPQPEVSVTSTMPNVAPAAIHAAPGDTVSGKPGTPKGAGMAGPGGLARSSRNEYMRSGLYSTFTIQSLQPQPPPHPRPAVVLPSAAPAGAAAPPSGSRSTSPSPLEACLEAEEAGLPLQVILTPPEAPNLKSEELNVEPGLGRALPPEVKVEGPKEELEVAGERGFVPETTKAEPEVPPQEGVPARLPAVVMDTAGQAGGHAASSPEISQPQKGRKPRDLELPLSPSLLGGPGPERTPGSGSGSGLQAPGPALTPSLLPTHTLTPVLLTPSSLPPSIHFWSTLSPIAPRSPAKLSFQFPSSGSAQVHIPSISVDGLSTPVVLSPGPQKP
How it was run: as §1

GABPA = molecular target: T3, GABPA (Homo sapiens, UniProt Q06546 1-454)
T3 sequence: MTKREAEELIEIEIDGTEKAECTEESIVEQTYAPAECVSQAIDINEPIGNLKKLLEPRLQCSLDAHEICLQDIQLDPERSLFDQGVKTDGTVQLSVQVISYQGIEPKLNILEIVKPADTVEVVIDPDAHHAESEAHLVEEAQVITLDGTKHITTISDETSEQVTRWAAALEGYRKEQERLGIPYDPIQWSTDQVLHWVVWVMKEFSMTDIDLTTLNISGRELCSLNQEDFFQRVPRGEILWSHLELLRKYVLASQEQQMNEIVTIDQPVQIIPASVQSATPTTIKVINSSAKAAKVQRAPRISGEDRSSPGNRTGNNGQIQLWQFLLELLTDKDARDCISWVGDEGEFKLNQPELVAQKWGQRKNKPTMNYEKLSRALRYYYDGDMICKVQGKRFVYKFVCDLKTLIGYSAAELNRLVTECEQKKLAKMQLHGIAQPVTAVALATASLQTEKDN
How it was run: as §1

ERG = molecular target: T4, ERG (Homo sapiens, UniProt P11308 1-479)
T4 sequence: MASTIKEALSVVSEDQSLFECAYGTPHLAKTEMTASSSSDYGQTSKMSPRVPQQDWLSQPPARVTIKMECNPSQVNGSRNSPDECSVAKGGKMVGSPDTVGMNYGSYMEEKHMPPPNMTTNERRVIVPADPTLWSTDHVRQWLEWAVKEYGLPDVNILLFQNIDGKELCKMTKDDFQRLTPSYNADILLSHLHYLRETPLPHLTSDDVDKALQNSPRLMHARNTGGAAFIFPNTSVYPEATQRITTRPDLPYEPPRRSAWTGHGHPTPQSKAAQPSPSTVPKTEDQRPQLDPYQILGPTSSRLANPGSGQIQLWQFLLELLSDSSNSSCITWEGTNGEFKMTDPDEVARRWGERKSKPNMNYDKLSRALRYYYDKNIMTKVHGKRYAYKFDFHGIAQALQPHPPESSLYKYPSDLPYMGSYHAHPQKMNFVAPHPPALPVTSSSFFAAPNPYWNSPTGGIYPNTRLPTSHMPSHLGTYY
How it was run: as §1

ELF1 = ELF1 (Homo sapiens, UniProt P32519 1-619)
How it was run: as §1

EHF = molecular target: T5, EHF (Homo sapiens, UniProt Q9NZC4 1-300)
T5 sequence: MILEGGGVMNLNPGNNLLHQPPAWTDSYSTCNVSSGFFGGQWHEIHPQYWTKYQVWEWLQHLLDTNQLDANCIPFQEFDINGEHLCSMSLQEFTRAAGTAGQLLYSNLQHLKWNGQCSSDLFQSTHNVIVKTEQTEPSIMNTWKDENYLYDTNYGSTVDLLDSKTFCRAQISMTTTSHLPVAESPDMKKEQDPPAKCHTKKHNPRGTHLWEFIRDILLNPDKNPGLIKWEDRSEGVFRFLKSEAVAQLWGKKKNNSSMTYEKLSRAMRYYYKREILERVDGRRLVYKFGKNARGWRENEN
How it was run: as §1

SPI1 = SPI1 (Homo sapiens, UniProt P17947 1-270)
How it was run: as §1

SPIB = SPIB (Homo sapiens, UniProt Q01892 1-262)
How it was run: as §1

ELK3 = molecular target: T6, ELK3 (Homo sapiens, UniProt P41970 1-407)
T6 sequence: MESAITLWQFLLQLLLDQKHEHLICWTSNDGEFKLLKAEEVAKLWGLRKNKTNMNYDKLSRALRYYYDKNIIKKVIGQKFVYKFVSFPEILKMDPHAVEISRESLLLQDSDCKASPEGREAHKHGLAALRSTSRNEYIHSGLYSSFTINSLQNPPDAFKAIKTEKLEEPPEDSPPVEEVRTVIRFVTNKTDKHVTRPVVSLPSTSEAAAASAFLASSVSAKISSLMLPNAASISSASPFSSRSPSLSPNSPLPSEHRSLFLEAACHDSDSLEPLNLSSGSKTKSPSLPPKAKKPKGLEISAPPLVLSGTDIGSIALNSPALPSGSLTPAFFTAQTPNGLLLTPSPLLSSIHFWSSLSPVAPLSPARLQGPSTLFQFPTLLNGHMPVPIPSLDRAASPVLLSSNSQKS
How it was run: as §1

FEV = molecular target: T7, FEV (Homo sapiens, UniProt Q99581 1-238)
T7 sequence: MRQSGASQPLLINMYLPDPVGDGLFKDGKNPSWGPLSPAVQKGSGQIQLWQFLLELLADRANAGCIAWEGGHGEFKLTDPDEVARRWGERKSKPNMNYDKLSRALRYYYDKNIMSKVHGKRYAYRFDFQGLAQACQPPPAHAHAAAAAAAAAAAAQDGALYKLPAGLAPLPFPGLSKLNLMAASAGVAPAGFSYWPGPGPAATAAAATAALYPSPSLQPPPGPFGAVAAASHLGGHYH
How it was run: as §1

ETV5 = ETV5 (Homo sapiens, UniProt P41161 1-510)
How it was run: as §1

SPIC = molecular target: T8, SPIC (Homo sapiens, UniProt Q8N5J4 1-248)
T8 sequence: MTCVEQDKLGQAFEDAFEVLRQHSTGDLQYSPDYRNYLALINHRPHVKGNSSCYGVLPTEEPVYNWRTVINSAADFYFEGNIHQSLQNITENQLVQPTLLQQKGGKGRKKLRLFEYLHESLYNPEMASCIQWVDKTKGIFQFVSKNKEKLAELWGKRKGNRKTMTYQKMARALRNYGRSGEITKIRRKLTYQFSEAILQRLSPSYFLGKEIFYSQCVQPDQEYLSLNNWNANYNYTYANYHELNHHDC
How it was run: as §1

ELF4 = ELF4 (Homo sapiens, UniProt Q99607 1-663)
How it was run: as §1

ELK4 = molecular target: T9, ELK4 (Homo sapiens, UniProt P28324-2 1-405)
T9 sequence: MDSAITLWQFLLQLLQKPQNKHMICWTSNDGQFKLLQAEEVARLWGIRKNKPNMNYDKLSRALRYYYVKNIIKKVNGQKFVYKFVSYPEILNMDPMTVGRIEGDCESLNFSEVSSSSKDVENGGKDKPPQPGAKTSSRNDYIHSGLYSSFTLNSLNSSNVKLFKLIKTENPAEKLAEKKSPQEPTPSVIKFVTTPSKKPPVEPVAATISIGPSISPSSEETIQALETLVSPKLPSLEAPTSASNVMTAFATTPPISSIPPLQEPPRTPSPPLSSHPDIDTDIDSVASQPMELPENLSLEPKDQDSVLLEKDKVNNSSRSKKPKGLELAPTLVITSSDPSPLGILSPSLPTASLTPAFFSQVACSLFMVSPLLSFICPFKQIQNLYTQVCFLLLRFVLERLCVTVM
How it was run: as §1

ETV2 = molecular target: T10, ETV2 (Homo sapiens, UniProt O00321 1-342)
T10 sequence: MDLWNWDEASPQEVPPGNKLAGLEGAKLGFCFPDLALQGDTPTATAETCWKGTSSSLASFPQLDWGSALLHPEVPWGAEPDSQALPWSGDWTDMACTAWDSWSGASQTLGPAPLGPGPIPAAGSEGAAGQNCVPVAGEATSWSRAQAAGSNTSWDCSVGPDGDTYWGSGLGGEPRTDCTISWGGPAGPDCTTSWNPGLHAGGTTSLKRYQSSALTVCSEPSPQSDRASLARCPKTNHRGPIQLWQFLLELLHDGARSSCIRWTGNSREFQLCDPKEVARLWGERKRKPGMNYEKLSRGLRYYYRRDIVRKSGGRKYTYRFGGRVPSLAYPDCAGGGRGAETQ
How it was run: as §1

ELF3 = molecular target: T11, ELF3 (Homo sapiens, UniProt P78545 1-371)
T11 sequence: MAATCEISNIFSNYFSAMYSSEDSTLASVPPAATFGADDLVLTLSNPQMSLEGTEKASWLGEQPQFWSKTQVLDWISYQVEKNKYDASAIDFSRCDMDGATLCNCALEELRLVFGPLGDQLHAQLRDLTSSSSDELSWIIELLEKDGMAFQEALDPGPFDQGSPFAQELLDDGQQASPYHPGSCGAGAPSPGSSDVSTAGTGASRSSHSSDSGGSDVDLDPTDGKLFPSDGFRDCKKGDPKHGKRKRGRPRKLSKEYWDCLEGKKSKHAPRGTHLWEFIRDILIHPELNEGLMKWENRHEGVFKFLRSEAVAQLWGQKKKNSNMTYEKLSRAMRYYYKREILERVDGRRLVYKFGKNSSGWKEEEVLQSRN
How it was run: as §1

CRX = CRX (Homo sapiens, UniProt O43186 1-299)
How it was run: as §1

ETV1 = ETV1 (Homo sapiens, UniProt P50549 1-477)
How it was run: as §1

Chain of ETV5 (P41161 whole entry): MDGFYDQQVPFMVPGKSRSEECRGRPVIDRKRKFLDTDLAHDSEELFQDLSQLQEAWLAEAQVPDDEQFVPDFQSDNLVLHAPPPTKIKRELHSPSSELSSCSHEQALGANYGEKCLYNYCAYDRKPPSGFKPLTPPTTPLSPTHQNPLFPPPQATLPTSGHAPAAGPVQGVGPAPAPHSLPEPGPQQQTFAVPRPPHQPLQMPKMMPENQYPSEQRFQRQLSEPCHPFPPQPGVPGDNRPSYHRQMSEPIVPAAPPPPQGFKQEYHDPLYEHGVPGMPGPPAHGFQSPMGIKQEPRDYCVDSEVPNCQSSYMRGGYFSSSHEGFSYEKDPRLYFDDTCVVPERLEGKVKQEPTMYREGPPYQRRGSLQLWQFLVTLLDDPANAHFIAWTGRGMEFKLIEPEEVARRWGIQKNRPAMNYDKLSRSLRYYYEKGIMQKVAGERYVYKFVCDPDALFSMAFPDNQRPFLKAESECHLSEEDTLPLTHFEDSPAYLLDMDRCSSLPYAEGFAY
Chain of SPIB (Q01892 whole entry): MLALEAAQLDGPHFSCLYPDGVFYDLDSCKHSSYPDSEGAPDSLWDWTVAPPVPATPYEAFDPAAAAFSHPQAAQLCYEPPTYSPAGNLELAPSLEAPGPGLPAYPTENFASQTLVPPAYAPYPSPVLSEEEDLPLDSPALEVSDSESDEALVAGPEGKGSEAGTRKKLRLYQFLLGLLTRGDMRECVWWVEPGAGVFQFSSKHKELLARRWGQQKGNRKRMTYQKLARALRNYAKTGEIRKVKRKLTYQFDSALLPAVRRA
Chain of ELF1 (P32519 whole entry): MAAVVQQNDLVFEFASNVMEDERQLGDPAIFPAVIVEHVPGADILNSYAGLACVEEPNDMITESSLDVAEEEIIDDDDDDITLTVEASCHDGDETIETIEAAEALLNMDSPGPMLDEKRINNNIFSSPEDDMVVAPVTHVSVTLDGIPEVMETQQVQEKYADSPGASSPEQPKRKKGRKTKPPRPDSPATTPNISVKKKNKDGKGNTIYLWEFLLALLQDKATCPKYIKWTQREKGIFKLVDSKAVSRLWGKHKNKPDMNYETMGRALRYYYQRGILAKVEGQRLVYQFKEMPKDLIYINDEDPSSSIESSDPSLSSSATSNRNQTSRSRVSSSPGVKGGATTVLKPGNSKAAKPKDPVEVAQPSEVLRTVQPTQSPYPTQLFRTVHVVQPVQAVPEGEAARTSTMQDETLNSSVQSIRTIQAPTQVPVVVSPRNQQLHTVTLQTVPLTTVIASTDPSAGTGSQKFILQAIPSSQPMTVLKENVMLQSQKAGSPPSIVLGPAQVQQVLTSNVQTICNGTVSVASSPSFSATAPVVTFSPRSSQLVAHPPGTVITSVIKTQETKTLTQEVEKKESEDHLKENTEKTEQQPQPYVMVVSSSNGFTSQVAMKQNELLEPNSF
Chain of ELF4 (Q99607 whole entry): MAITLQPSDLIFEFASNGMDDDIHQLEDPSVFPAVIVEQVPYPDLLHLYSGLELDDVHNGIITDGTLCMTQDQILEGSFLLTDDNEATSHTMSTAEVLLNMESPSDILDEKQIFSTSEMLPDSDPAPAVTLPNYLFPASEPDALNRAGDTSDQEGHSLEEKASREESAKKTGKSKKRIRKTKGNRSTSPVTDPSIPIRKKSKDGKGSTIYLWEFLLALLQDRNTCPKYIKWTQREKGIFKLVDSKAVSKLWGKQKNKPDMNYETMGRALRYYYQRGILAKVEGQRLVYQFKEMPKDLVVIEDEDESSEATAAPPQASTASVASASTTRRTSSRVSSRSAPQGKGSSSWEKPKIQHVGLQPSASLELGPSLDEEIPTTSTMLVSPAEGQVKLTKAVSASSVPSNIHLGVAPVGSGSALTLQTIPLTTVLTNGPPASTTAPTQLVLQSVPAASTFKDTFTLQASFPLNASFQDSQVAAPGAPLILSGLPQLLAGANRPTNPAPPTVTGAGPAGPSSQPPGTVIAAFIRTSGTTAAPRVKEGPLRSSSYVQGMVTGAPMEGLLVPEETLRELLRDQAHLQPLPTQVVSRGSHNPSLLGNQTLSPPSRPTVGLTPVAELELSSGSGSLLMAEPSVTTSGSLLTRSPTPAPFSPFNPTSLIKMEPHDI
Chain of CRX (O43186 whole entry): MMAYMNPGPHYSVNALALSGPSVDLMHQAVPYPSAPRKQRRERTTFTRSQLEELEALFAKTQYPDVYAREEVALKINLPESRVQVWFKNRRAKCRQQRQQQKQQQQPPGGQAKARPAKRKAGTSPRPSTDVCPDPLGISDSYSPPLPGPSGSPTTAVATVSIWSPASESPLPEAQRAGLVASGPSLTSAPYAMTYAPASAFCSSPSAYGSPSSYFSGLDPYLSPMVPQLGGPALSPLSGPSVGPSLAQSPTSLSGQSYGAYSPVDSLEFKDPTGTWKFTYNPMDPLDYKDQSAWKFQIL
Chain of ETV1 (P50549 whole entry): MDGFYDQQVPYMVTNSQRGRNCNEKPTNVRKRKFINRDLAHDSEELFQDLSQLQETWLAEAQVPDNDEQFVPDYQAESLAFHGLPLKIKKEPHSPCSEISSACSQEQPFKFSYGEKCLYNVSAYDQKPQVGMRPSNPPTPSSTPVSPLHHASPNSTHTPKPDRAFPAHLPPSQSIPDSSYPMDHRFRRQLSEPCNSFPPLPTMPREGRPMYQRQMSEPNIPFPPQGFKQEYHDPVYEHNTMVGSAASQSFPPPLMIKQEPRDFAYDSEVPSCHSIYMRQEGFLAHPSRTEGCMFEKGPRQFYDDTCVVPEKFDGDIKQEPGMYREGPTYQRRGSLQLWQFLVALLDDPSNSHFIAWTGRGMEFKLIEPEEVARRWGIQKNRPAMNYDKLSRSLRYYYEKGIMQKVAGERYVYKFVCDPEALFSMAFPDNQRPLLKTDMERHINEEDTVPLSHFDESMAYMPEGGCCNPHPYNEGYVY

Sequence | binding signal (FLI1) | binding signal (ELK1) | binding signal (GABPA) | binding signal (ERG) | binding signal (ELF1) | binding signal (EHF) | binding signal (SPI1) | binding signal (SPIB) | binding signal (ELK3) | binding signal (FEV) | binding signal (ETV5) | binding signal (SPIC) | binding signal (ELF4) | binding signal (ELK4) | binding signal (ETV2) | binding signal (ELF3) | binding signal (CRX) | binding signal (ETV1)
TCATGG | 1.11 fold enrichment (6-mer frequency, TF over GST control) | 1.05 fold enrichment (6-mer frequency, TF over GST control) | 1.11 fold enrichment (6-mer frequency, TF over GST control) | 1.15 fold enrichment (6-mer frequency, TF over GST control) | 1.18 fold enrichment (6-mer frequency, TF over GST control) | 1.12 fold enrichment (6-mer frequency, TF over GST control) | 1.08 fold enrichment (6-mer frequency, TF over GST control) | 1.11 fold enrichment (6-mer frequency, TF over GST control) | 1.16 fold enrichment (6-mer frequency, TF over GST control) | 1.05 fold enrichment (6-mer frequency, TF over GST control) | 1.09 fold enrichment (6-mer frequency, TF over GST control) | 1.16 fold enrichment (6-mer frequency, TF over GST control) | 1.07 fold enrichment (6-mer frequency, TF over GST control) | 1.05 fold enrichment (6-mer frequency, TF over GST control) | 1.04 fold enrichment (6-mer frequency, TF over GST control) | 1.16 fold enrichment (6-mer frequency, TF over GST control) | 1.07 fold enrichment (6-mer frequency, TF over GST control) | –
AAGTCA | 1.18 fold enrichment (6-mer frequency, TF over GST control) | 1.24 fold enrichment (6-mer frequency, TF over GST control) | 1.15 fold enrichment (6-mer frequency, TF over GST control) | 1.26 fold enrichment (6-mer frequency, TF over GST control) | 1.17 fold enrichment (6-mer frequency, TF over GST control) | 1.15 fold enrichment (6-mer frequency, TF over GST control) | 1.3 fold enrichment (6-mer frequency, TF over GST control) | 1.11 fold enrichment (6-mer frequency, TF over GST control) | 1.28 fold enrichment (6-mer frequency, TF over GST control) | 1.17 fold enrichment (6-mer frequency, TF over GST control) | 1.23 fold enrichment (6-mer frequency, TF over GST control) | 1.1 fold enrichment (6-mer frequency, TF over GST control) | 1.22 fold enrichment (6-mer frequency, TF over GST control) | 1.18 fold enrichment (6-mer frequency, TF over GST control) | 1.21 fold enrichment (6-mer frequency, TF over GST control) | 1.21 fold enrichment (6-mer frequency, TF over GST control) | 1.03 fold enrichment (6-mer frequency, TF over GST control) | 1.3 fold enrichment (6-mer frequency, TF over GST control)

Source: PMC7862700, “An all-to-all approach to the identification of sequence-specific readers for epigenetic DNA modifications on cytosine”
